Results filed as inconclusive are left out. The source made the active and inactive calls. Unless noted, the call rests on the fitted dose curve; in most records, active means well fitted curve in the direction sought with a large enough effect in the repeat runs; inconclusive means weak or mixed curves; inactive means no such curve, though single readings can be large; an effect the other way counts as inactive or inconclusive.
Tests used:
[1] = qHTS assay to identify small molecule agonists of the peroxisome proliferator-activated receptor delta (PPARd) signaling pathway - cell viability counter screen (AID 743211); further: nearly all actives have a fitted effect of over 55% in size; further: potency means the concentration at half of the fitted maximal effect
In short: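 HEK293H PPARd-bla, 3000 cells/well; 5 h preincubation 37C/5% CO2; cpd in DMSO, 17 h 37C; B/G FRET substrate 2 h RT; CellTiter-Glo 30 min RT, luminescence.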

[2] = target: Peroxisome proliferator-activated receptor delta (Homo sapiens) (UniProt Q03181); test: qHTS assay to identify small molecule agonists of the peroxisome proliferator-activated receptor delta (PPARd) signaling pathway (AID 743212; calls by dose curve)
Sequence of Peroxisome proliferator-activated receptor delta (Homo sapiens) (Q03181 whole entry, looked up): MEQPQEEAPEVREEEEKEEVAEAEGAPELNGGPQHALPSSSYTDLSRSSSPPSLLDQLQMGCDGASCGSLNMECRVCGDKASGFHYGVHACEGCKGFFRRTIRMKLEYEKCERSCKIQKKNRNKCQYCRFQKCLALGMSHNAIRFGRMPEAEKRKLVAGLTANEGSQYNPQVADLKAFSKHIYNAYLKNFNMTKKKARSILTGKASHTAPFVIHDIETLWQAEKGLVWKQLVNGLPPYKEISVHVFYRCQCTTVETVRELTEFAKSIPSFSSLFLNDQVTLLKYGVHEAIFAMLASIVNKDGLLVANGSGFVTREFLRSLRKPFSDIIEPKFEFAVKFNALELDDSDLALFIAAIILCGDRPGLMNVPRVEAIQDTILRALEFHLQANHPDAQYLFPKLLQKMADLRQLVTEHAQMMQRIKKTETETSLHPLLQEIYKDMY
In short: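 HEK293H UAS-bla reporter cells, human PPARd system; compounds delivered in DMSO after 5 h plating, then at 37 C. Beta-lactamase FRET read, 2 h RT substrate step.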

[3] = qHTS assay to identify small molecule antagonists of the peroxisome proliferator-activated receptor delta (PPARd) signaling pathway - cell viability counter screen (AID 743213); further: nearly all actives have a fitted effect of over 50% in size; further: potency means the concentration at half of the fitted maximal effect
In short: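 Viability counter-screen, qHTS format: PPARd-bla HEK293H, L165041 300 nM final, 17 h compound exposure at 37 C, CellTiter-Glo luminescence after 30 min RT.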

[4] = target: Peroxisome proliferator-activated receptor delta (Homo sapiens) (UniProt Q03181); test: qHTS assay to identify small molecule antagonists of the peroxisome proliferator-activated receptor delta (PPARd) signaling pathway (AID 743215; active means well fitted inhibition curve with a large enough effect in the signal ratio in the repeat runs, not every such curve was filed as active; the % refers to the signal ratio;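 further: cells stimulated with agonist L165041 at 300 nM final during compound exposure; series mostly up to about 62 µM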)
In short: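 HEK293H UAS-bla, PPARd; agonist L165041 300 nM final with cpd in DMSO; 37 C 17 h; FRET substrate, RT 2 h; fluorescence intensity.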

[5] = target: Bile acid receptor (Homo sapiens) (UniProt Q96RI1); test: qHTS assay to identify small molecule antagonists of the farnesoid-X-receptor (FXR) signaling pathway (AID 743217; active means well fitted inhibition curve with a large enough effect in the signal ratio in the repeat runs, not every such curve was filed as active; the % refers to the signal ratio)
Sequence of Bile acid receptor (Homo sapiens) (Q96RI1 whole entry, looked up): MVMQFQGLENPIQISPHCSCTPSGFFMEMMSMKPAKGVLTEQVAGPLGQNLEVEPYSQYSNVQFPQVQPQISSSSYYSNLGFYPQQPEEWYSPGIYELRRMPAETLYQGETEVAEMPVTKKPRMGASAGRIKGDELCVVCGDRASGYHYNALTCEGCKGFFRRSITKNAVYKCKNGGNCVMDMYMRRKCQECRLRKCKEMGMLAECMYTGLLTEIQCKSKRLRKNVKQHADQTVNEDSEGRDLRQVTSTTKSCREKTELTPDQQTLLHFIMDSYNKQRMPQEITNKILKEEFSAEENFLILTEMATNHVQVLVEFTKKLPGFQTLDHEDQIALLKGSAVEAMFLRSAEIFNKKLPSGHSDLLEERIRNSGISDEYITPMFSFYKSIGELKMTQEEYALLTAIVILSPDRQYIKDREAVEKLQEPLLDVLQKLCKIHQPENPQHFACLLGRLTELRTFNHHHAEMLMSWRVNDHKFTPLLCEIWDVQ
In short: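 GeneBLAzer FXR-UAS-bla HEK 293T, CDCA-stimulated (50 uM final). Compound treatment 16 h, 37 °C. Detection: beta-lactamase cleavage of B/G FRET substrate, fluorescence.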

[6] = qHTS assay to identify small molecule agonists of the farnesoid-X-receptor (FXR) signaling pathway - cell viability counter screen (AID 743218); further: nearly all actives have a fitted effect of over 45% in size; further: potency means the concentration at half of the fitted maximal effect
In short: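 Parallel cytotoxicity test: compound-treated (16 h, 37 C) HEK 293T FXR-bla reporter cells were lysed with CellTiter-Glo and luminescence recorded.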

[7] = target: Bile acid receptor (Homo sapiens) (UniProt Q96RI1); test: qHTS assay to identify small molecule agonists of the farnesoid-X-receptor (FXR) signaling pathway (AID 743220; active means well fitted activation curve with a large enough effect in the signal ratio in the repeat runs, not every such curve was filed as active; the % refers to the signal ratio)
In short: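 Beta-lactamase reporter under UAS control in GeneBLAzer FXR HEK 293T cells (5000/well) measured with LiveBLAzer FRET substrate after 2 h at room temperature. Compound exposure lasted 16 h at 37C.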

[8] = qHTS assay to identify small molecule antagonists of the farnesoid-X-receptor (FXR) signaling pathway - cell viability counter screen (AID 743221; active means well fitted cell-killing curve with a large enough effect in the repeat runs, not every such curve was filed as active; further: nearly all actives have a fitted effect of over 50% in size; further: potency means the concentration at half of the fitted maximal effect)
In short: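 Luminescence from CellTiter-Glo measures cytotoxicity in GeneBLAzer FXR-UAS-bla HEK 293T cells. Cells were exposed to compounds with 50 uM chenodeoxycholic acid (final) for 16 h at 37 C, in wells also used for the reporter readout.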

[9] = target: Vitamin D3 receptor (Homo sapiens) (UniProt P11473); test: qHTS assay to identify small molecule agonists of the vitamin D receptor (VDR) signaling pathway (AID 743222; calls by dose curve)
Sequence of Vitamin D3 receptor (Homo sapiens) (P11473 whole entry, looked up): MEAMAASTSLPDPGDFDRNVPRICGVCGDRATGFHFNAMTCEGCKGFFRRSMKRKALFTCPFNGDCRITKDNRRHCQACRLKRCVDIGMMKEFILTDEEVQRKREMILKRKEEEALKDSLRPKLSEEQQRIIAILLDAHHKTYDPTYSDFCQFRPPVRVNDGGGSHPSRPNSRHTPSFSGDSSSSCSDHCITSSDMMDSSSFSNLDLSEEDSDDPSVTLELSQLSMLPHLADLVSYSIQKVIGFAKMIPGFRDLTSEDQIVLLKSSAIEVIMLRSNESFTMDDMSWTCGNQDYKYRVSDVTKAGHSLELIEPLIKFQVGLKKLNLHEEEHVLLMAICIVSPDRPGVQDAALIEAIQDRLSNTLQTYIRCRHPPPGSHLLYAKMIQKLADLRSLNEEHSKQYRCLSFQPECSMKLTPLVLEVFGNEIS
In short: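 In VDR-bla cells, compound-induced beta-lactamase expression is quantified by FRET substrate fluorescence. Treatment lasts 16 h at 37C; substrate develops 2 h at room temperature.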

[10] = target: Vitamin D3 receptor (Homo sapiens) (UniProt P11473); test: qHTS assay to identify small molecule antagonists of the vitamin D receptor (VDR) signaling pathway (AID 743223; active means well fitted inhibition curve with a large enough effect in the signal ratio in the repeat runs, not every such curve was filed as active; the % refers to the signal ratio)
In short: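 Antagonist mode uses 1alpha,25-dihydroxyvitamin D3 at 3 nM final as stimulus. VDR-bla cells receive compounds in DMSO, incubate 16 h at 37C, then a beta-lactamase FRET substrate for 2 h at room temperature before fluorescence measurement.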

[11] = qHTS assay to identify small molecule agonists of the vitamin D receptor (VDR) signaling pathway - cell viability counter screen (AID 743224); further: nearly all actives have a fitted effect of over 50% in size; further: potency means the concentration at half of the fitted maximal effect
In short: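 Plated VDR-bla cells (4 h, 37C) received compound, incubated 16 h, then LiveBLAzer substrate 2 h RT; CellTiter-Glo added afterwards, luminescence read at 30 min.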

[12] = qHTS assay to identify small molecule agonists of the NFkB signaling pathway (AID 1159509; active means well fitted curve in the direction sought with a large enough effect in the signal ratio in the repeat runs, not every such curve was filed as active; the % refers to the signal ratio; further: series mostly up to about 61 µM)
In short: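 NFkB-bla ME-180 cells with a beta-lactamase reporter under an NF-kB response element were plated overnight, treated with compounds in DMSO for 5 hr at 37 C, then loaded with FRET substrate for 1.5 hr at room temperature.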

[13] = qHTS assay to identify small molecule agonists of the endoplasmic reticulum stress response signaling pathway (AID 1159516; active means well fitted activation curve with a large enough effect in the signal ratio in the repeat runs, not every such curve was filed as active; the % refers to the signal ratio; further: potency means the concentration at half of the fitted maximal effect)
In short: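 An ESRE-bla HeLa cell assay: compounds were pin-transferred from DMSO onto overnight-plated cells and left 5 hr at 37 C. Substrate was then loaded for 2 hr at room temperature before reading fluorescence at 460 nm and 530 nm.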

[14] = qHTS assay to identify small molecule agonists of the endoplasmic reticulum stress response signaling pathway - cell viability counter screen (AID 1159517; calls by dose curve;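 further: HeLa cells carrying an ER stress response element beta-lactamase reporter; series mostly up to about 61 µM; nearly all actives have a fitted effect of over 50% in size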)
In short: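 Cells, HeLa ESRE-bla; density, 1,500/well; dosing, 5 hr at 37 C, 5% CO2; readout, CellTiter-Glo luminescence after 30 min RT.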

[15] = qHTS assay to identify small molecule antagonists of the retinoid-related orphan receptor gamma (ROR-gamma) signaling pathway - cell viability counter screen (AID 1159520); further: nearly all actives have a fitted effect of over 50% in size
In short: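 Cytotoxicity was read from cellular ATP (CellTiter-Glo luminescence) after 16 hr at 37 C with 1 uM doxycycline induction. The inducer was added 2 hr after compound transfer to Tet-on ROR gamma CHO cells.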

[16] = qHTS assay to identify small molecule agonists of the AP-1 signaling pathway (AID 1159526; calls by dose curve)
[17] = qHTS assay to identify small molecule agonists of the AP-1 signaling pathway - cell viability counter screen (AID 1159525; calls by dose curve; further: nearly all actives have a fitted effect of over 55% in size)
In short: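 Luminescent ATP readout (Cell Titer Glo, 30 min RT), normalised to DMSO and tetra n-octyl ammonium bromide controls. Cells were ME-180 AP-1-bla in 0.5% dialyzed FBS Opti-MEM, with a 5 h, 37 °C compound exposure.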

[18] = qHTS assay to identify small molecule antagonists of the vitamin D receptor (VDR) signaling pathway - cell viability counter screen (AID 743225); further: nearly all actives have a fitted effect of over 50% in size
In short: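 Read-out: CellTiter-Glo luminescence measured 30 min after reagent addition at room temperature. Cells were VDR-bla HEK 293T exposed 16 h at 37C, 5% CO2, to compound with 3 nM final calcitriol agonist.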

[19] = target: Nuclear receptor ROR-gamma (Homo sapiens) (UniProt P51449); test: qHTS assay to identify small molecule antagonists of the retinoid-related orphan receptor gamma (ROR-gamma) signaling pathway (AID 1159521; further: nearly all actives have a fitted effect of over 50% in size; further: potency means the concentration at half of the fitted maximal effect)
In short: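 CHO Tet-on RORγ, RORE-luc reporter. Cpd 2 h pre-incubation, then dox hyclate 1 uM final, 16 h, 37 C/5% CO2. ONE-Glo luminescence; decrease = antagonist.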

Measured: Potency

Cc1ccccc1N=C(N)Nc1ccccc1C
not listed: [17] | [18] | [19]
inactive: all other assays above

O=C(O)CCC(=O)C(=O)O
not listed: [2] | [4] | [5] | [7] | [18] | [19]
inactive: all other assays above

CCC(=O)OC
not listed: [2] | [3] | [4] | [5] | [7] | [18] | [19]
inactive: all other assays above

COC(=O)[C@H]1[C@H]2C[C@@H]3c4[nH]c5cc(OC)ccc5c4CCN3C[C@H]2C[C@@H](OC(=O)/C=C/c2ccc(O)c(OC)c2)[C@@H]1OC
inactive: [7] | [18] | [12] | [13] | [14] | [17] | [16]
active: [1] 8.41 µM | [3] 10.6 µM | [6] 8.41 µM | [8] 18.8 µM | [19] 13.3 µM

Nc1nnc(-c2ccc([N+](=O)[O-])o2)o1
active: [19] 6.86 µM
not listed: [5] | [6] | [7] | [16] | [17]
inactive: all other assays above

OCCOCC#CCOCCO
active: [13] 49 µM
not listed: [4] | [5] | [7] | [8] | [9] | [10] | [15]
inactive: all other assays above

CC1(C)S[C@@H]2[C@H](NC(=O)C(c3ccccc3)S(=O)(=O)O)C(=O)N2[C@H]1C(=O)O (stereo partly specified)
not listed: [2] | [4] | [5] | [7] | [19]
inactive: all other assays above

CCCCN(CCN(CCCC)C(=O)N1CCOCC1)C(=O)N1CCOCC1
active: [11] 33.5 µM
inactive: [6] | [8] | [10] | [18] | [12] | [13] | [14] | [15] | [17]

C[C@@H](CN(C)C)CN1c2ccccc2Sc2ccccc21
active: [1] 23.7 µM | [3] 26.6 µM | [19] 26.6 µM
inactive: [4] | [7] | [11] | [18] | [12] | [13] | [14] | [17]

CCC=CC#N
not listed: [4] | [5] | [6] | [7] | [9] | [10] | [18] | [19]
inactive: all other assays above

Nc1nc2ccc([N+](=O)[O-])cc2s1
inactive: [8] | [11] | [12] | [13] | [14] | [15]

O=C(/C=C/c1ccccc1)OCCc1ccccc1
not listed: [2] | [4] | [5] | [6] | [7] | [9] | [10] | [19]
inactive: all other assays above

N#CCc1ccc(Cl)cc1Cl
not listed: [4] | [5] | [7] | [9] | [10] | [19]
inactive: all other assays above

O=C(O)C[C@H](NC(=O)OCc1ccccc1)C(=O)O
not listed: [5] | [7] | [19]
inactive: all other assays above

C=CCc1ccccc1OCC(O)CNC(C)C (stereo unspecified)
not listed: [5] | [7] | [19]
inactive: all other assays above

COc1ncnc(NS(=O)(=O)c2ccc(N)cc2)c1OC
not listed: [5] | [7] | [10] | [19]
inactive: all other assays above

CNC(=O)c1cnn(-c2nc(N)c3ncn([C@@H]4O[C@H](CO)[C@@H](O)[C@H]4O)c3n2)c1
not listed: [2] | [4] | [5] | [7] | [10] | [17] | [19]
inactive: all other assays above

COc1ccccc1N1CCN(CCCCNC(=O)c2ccc(-c3ccc(C(C)=O)cc3)cc2)CC1
not listed: [19]
inactive: all other assays above

CN1C[C@H](C(=O)N[C@]2(C)O[C@@]3(O)[C@@H]4CCCN4C(=O)[C@H](Cc4ccccc4)N3C2=O)C[C@@H]2c3cccc4[nH]cc(c34)C[C@H]21
active: [1] 23.7 µM | [6] 26.6 µM | [11] 29.8 µM
inactive: [12] | [13] | [14] | [19] | [17] | [16]

Reference: PubChem BioAssay (Tox21)
